Source: PubChem
Apoferritin bind: binds horse apoferritin like a general anesthetic; apoferritin/1-aminoanthracene competitive binding, fluorescence; P02791; AID 485281; Potency, µM (doses to about 77.5 µM), inactives show at the highest dose activity change, negative = displacement, usual class: inhibitors; hit rate 0.074% among 350,000; further: on the % scale 0 is the no-effect control and ±100 the full control effect; nearly all actives have a fitted effect of over 20% in size
Target sequence (P02791 2-175 limits assumed): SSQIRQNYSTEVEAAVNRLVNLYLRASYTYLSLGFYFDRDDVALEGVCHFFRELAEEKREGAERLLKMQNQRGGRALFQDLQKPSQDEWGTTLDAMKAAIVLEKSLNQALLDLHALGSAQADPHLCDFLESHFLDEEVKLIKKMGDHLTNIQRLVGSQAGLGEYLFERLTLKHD
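10 uM apoferritin + 50% sat. 1-AMA, PBS; cpd 10 min RT; Ex380/Em535 endpoint; normalized to free probe vs complex; 4-param Hill fit; propofol titration as pos. ctrl.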
TGFb SMAD3 inh: TGF-b pathway inhibition | HepG2 CAGA-GFP TGF-b/SMAD3 reporter, GFP fluorescence, 18 h; TGF-beta stimulated, 500 pg/mL final | Potency, µM (titrated, usually from 46.1 µM), without a hit: at the top dose activity, negative = inhibition, actives largely listed as inhibitors | hit rate 1.2% among 410,000; further: on the % scale 0 is the no-effect control and ±100 the full control effect; nearly all actives have a fitted effect of over 65% in size
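Inhibition was scored as loss of TGF-beta-induced (500 pg/mL final, 18 hours, 37 degrees C) GFP in HEPG2 cells carrying a CAGA-GFP reporter, in DMEM with 1% FBS. Well GFP was summed per cell; Activity was normalised to unstimulated and stimulated DMSO wells, then concentration-response fitting.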
ATXN2 expr inh: reduces ATXN2 reporter expression in HEK-293 cells. HEK-293 ATXN2-luciferase reporter, luminescence, 24 h. Potency, µM (highest dose often 57 µM), for the others: at the top dose activity change, negative = inhibition, usual class: inhibitors. hit rate 0.72% among 360,000. AID 1745845; further: on the % scale 0 is the no-effect control and ±100 the full control effect; nearly all actives have a fitted effect of over 55% in size
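qHTS (up to 57 uM final) was run with 24 h compound exposure of reporter cells at 37 °C. Each well was multiplexed: SteadyGlo luminescence measured ATXN2-luciferase expression after a fluorogenic Gly-Phe-AFC viability readout (25 uM final).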
S2 tox: reduces viability in counter-screen for ATXN expression inhibitors; S2 cells (HEK-293 line with an ATXN2-luciferase reporter) viability, CellTiter-Fluor protease fluorescence, 24 h; Potency, µM (doses to about 56.7 µM), actives largely listed as cytotoxic; hit rate 0.49% among 400,000; AID 651635; further: nearly all actives have a fitted effect of over 40% in size
HepG2 tox: HepG2 cytotoxicity, counter-screen for TGF-b inhibitors; HepG2 CAGA-GFP viability, ATP luminescence, 18 h; Potency, µM (series often up to 46.1 µM), for inactives: top-dose activity change, negative = cytotoxicity, most hits filed as cytotoxic; hit rate 0.76% among 410,000; AID 588856
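CellTiter-Glo luminescence gave cytotoxicity after 18 hours at 37 degrees C. The cells were HepG2 CAGA-GFP in 1% FBS DMEM, stimulated with 500 pg/mL TGF-beta after compound addition. %Activity was normalised to no-cell wells (complete cell-killing) and DMSO (no toxicity), and curves were fitted and classified.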
Starred values were filed as active, the others as inactive; ! = a repeat was not active; [ ] = another dose, or the depositor's remark. Shown are actives, neighbours in structure and some others; about 2.4% of the full set was active somewhere. The call rests on the fitted dose curve; in most records, active means well fitted curve in the direction sought with a large enough effect; inconclusive means small, poorly fitted or top-dose-only effect, or another doubt; inactive means no such curve, though single readings can be large; an effect the other way counts as inactive or inconclusive. Potency means the concentration at half of the fitted maximal effect.

For C=CC[n+]1c(-c2ccc(Cl)cc2Cl)csc1Nc1ccc(NC(C)=O)cc1 the results were Apoferritin bind 7%, TGFb SMAD3 inh inconclusive, ATXN2 expr inh inconclusive, S2 tox inconclusive and HepG2 tox 22µM*.
CC(C)CC(=O)NC(NC(=S)Nc1ccccc1)C(Cl)(Cl)Cl (stereo not drawn) was read as Apoferritin bind -4%, TGFb SMAD3 inh -14%, ATXN2 expr inh -27%, S2 tox inactive and HepG2 tox -34%.
Screening CCCCSCCCNC(=O)CN1C(=O)c2cccnc2Oc2ccc(Cl)cc21 returned Apoferritin bind -11%, TGFb SMAD3 inh -9% and HepG2 tox 1%.
For NCCOc1ccc(C23CC4CC(CC(C4)C2)C3)cc1 the results were Apoferritin bind 11µM*, TGFb SMAD3 inh inconclusive, ATXN2 expr inh inconclusive, S2 tox inconclusive and HepG2 tox -118%.
`O=C(N/N=C/c1ccc(OC2CSC2)cc1)c1ccccc1` gave Apoferritin bind -7%, TGFb SMAD3 inh -8%, ATXN2 expr inh 5%, S2 tox inconclusive and HepG2 tox -25%.
Screening Oc1c(C(Nc2cccnc2)c2ccc(C(F)(F)F)cc2)ccc2cccnc12 (stereo not drawn) returned TGFb SMAD3 inh inconclusive and HepG2 tox -48%.
`Cc1ccc(CN(Cc2ccco2)C(=O)c2oc3ccc(C)cc3c2C)cc1` gave Apoferritin bind 27%, TGFb SMAD3 inh inconclusive, ATXN2 expr inh 4%, S2 tox inactive and HepG2 tox -27%.
CO[C@H]1COC(=O)[C@H]2CCCN2C(=O)C/C=C\[C@@H](C)[C@H](OC)COC(=O)[C@@H](OCc2ccccc2)/C=C\[C@@H]1C was read as Apoferritin bind -5%[15.3 µM].
For Cc1cc(N2CCN(c3ccc(C(F)(F)F)cc3[N+](=O)[O-])CC2)c2ccccc2n1 the results were Apoferritin bind -23%, TGFb SMAD3 inh 10µM* and HepG2 tox -61%.
Screening Cc1cc(NC(=O)CCCn2c(C)c3cnn(-c4ccccc4)c(=O)c3c2C)ccc1Br returned Apoferritin bind -7%, TGFb SMAD3 inh 7.1µM* and HepG2 tox 10%.
COc1ccc(C(CCNCc2ccc(OC(C)C)cc2)C(C)C)cc1 (stereo not drawn) was read as Apoferritin bind 8%, TGFb SMAD3 inh inconclusive, ATXN2 expr inh inconclusive, S2 tox inconclusive and HepG2 tox 22µM*.
CCCN(C)CCCOc1cc2nc(N3CCCN(C)CC3)nc(NC3CCN(C)CC3)c2cc1OC was read as TGFb SMAD3 inh 14µM* and HepG2 tox -1%.
Screening O=C(CNC(=O)C1COc2ccccc2O1)N/N=C\c1cccc(O)c1 (stereo not drawn) returned Apoferritin bind inconclusive, TGFb SMAD3 inh -8%, ATXN2 expr inh 0%, S2 tox inactive and HepG2 tox -13%.
CCCC(=O)OCCNc1cc(Sc2nc3ccccc3[nH]2)c2nonc2c1[N+](=O)[O-] was read as Apoferritin bind inconclusive, TGFb SMAD3 inh inconclusive, ATXN2 expr inh inconclusive, S2 tox inconclusive and HepG2 tox 6.3µM*.
For O=C(NCN1CCOCC1)c1cnccn1 the results were Apoferritin bind -3%, TGFb SMAD3 inh -2%, ATXN2 expr inh -10%, S2 tox inactive and HepG2 tox 10%.
For C[C@H]1CN([C@@H](C)CO)C(=O)Cc2cc(NC(=O)Nc3ccccc3)ccc2O[C@H]1CN(C)Cc1ccccc1 the results were TGFb SMAD3 inh inconclusive, ATXN2 expr inh inconclusive, S2 tox 28µM* and HepG2 tox -82%.
`CCn1cc(CNC(=O)c2cc(-c3ccc(C)cc3)nc3ccc(Br)cc23)c(C)n1` gave Apoferritin bind -14%, TGFb SMAD3 inh -25%, ATXN2 expr inh 11%, S2 tox inactive and HepG2 tox -22%.
Cc1ccnc2ccc([N+](=O)[O-])cc12 was read as TGFb SMAD3 inh inconclusive and HepG2 tox -10%.
For Cc1ccccc1N(C(=O)c1snc(C(N)=O)c1N)C(C(=O)NCC1CCCO1)c1ccc(F)cc1 (stereo not drawn) the results were Apoferritin bind 3%, TGFb SMAD3 inh 1%, ATXN2 expr inh -15% and HepG2 tox -8%.
Screening N#CC1(c2ccc(NC(=O)c3cccnc3NCc3ccncc3)cc2)CCCC1 returned ATXN2 expr inh 41%.
CO[C@H]1COC(=O)[C@@H](Cc2ccccc2)NC(=O)[C@@H](C)COC(=O)C/C=C\[C@@H]1C was read as Apoferritin bind 0%[15.3 µM].
`O=C1CC(c2ccccc2)Cc2[nH]c(=O)c(-c3nc(-c4cccc(Cl)c4)cs3)cc21` (stereo not drawn) gave Apoferritin bind -8%, TGFb SMAD3 inh 2% and HepG2 tox 3%.
`Cc1cc(N=Nc2ccccc2C(=O)O)c(C)c(C)c1O` gave Apoferritin bind -3%, TGFb SMAD3 inh 0%, ATXN2 expr inh -4%, S2 tox 13µM* and HepG2 tox -5%.
Screening O=C(C[n+]1csc2ccccc21)c1cccc([N+](=O)[O-])c1 returned TGFb SMAD3 inh -28% and HepG2 tox -5%.
Screening CCN1CCCC1CNCc1cc2c(OC)c(OC)c(OC)cc2nc1N(C)C (stereo not drawn) returned S2 tox inactive.
For N#Cc1cccc2c1-c1ccccc1/C2=N/NC(N)=S the results were Apoferritin bind -15%, TGFb SMAD3 inh 5µM*, ATXN2 expr inh -37%, S2 tox inconclusive and HepG2 tox 7.1µM*.
Screening CCCCS(=O)(=O)/C=C\C1C2C=CC(C2)C1S(=O)(=O)CCCC (stereo not drawn) returned Apoferritin bind -10%, TGFb SMAD3 inh 7%, ATXN2 expr inh -5%, S2 tox inactive and HepG2 tox -5%.
Screening Cc1cccc(CN2C(=O)c3ccccc3Sc3ccc(C(=O)NCCCN4CCOCC4)cc32)c1 returned Apoferritin bind -4%, TGFb SMAD3 inh 11µM*!, ATXN2 expr inh -29%, S2 tox inconclusive and HepG2 tox 11µM*!.
For COc1ccc2nc(C)cc(N/N=C/c3ccc(F)cc3)c2c1 the results were Apoferritin bind 7%, TGFb SMAD3 inh 4µM*, ATXN2 expr inh inconclusive, S2 tox inconclusive and HepG2 tox 5µM*.
Screening Cc1nc2sc(C(N)=O)c(N)c2c2c1CCCC2 returned Apoferritin bind 29%, TGFb SMAD3 inh inconclusive, ATXN2 expr inh 11%, S2 tox inactive and HepG2 tox 20µM*.
Screening CC(C)C[C@H](N)c1cn([C@@H](CCCCN)C(=O)N2CCNCC2)nn1 returned Apoferritin bind -2%, TGFb SMAD3 inh inconclusive, ATXN2 expr inh 1.6µM*, S2 tox inconclusive and HepG2 tox -49%.
For Cc1ccc2c(C)c(C(=O)N(Cc3ccc(Cl)cc3)C3CCS(=O)(=O)C3)oc2c1 (stereo not drawn) the results were Apoferritin bind inconclusive, TGFb SMAD3 inh 11µM*, ATXN2 expr inh -30%, S2 tox inconclusive and HepG2 tox 6%.
